This note sets out measurements from paper PMC7862700, “An all-to-all approach to the identification of sequence-specific readers for epigenetic DNA modifications on cytosine”.

What all share (experiment): DAPPL (digital affinity profiling via proximity ligation, sequencing); 10 mM Tris-HCl pH 7.5, 50 mM NaCl, 1 mM DTT, 4% glycerol, room temperature, 30 min; GST-TFs on glutathione beads, 16-mer random dsDNA library, 0.1% formaldehyde crosslink after washing; high values mean tight binding
One assay concerns the target T1, FLI1 (Homo sapiens, UniProt Q01543 1-452).
T1 sequence: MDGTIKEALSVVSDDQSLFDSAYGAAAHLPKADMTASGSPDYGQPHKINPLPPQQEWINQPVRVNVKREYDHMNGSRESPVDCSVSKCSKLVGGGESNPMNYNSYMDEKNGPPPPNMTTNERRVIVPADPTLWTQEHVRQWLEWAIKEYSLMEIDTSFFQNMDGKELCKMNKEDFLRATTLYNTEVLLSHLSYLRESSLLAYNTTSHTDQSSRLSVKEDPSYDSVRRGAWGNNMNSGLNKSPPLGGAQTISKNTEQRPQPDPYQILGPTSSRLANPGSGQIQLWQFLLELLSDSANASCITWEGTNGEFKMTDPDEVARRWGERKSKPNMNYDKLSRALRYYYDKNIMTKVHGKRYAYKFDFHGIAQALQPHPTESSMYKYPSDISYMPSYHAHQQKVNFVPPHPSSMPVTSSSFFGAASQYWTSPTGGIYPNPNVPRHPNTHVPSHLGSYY
The settings on record: protein: recombinant; tags: N-terminal GST; dsDNA, one strand shown. A digest of the protocol:
(§1)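 Human transcription factors were made in yeast as GST fusions, captured on glutathione beads and barcoded with DNA. With a tag-only sample included, the pool was incubated with 200 nmole of a random double-stranded 16-mer DNA library in Tris/NaCl/DTT/glycerol buffer at room temperature for 30 min, then crosslinked with 0.1% formaldehyde after washing, ligated by proximity, amplified and sequenced. For binding signal, each hexamer's read frequency for a factor is divided by its frequency for the tag-only sample.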

Another assay addresses T2, ELK1 (Homo sapiens, UniProt P19419 1-428).
T2 sequence: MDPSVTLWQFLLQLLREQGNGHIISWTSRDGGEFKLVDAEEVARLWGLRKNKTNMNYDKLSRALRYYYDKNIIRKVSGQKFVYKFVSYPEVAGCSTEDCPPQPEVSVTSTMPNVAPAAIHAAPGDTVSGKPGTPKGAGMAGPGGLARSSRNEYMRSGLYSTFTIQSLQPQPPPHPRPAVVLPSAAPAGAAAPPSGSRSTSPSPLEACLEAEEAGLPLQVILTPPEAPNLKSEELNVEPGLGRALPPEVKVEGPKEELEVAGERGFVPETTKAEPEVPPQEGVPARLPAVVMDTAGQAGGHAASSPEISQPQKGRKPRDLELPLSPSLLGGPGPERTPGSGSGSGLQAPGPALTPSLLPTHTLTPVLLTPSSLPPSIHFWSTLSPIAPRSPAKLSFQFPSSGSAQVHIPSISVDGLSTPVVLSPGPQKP
As to conditions: protein: recombinant; tags: N-terminal GST; dsDNA, one strand shown. In outline:
as §1

A further assay concerns the target T3, GABPA (Homo sapiens, UniProt Q06546 1-454).
T3 sequence: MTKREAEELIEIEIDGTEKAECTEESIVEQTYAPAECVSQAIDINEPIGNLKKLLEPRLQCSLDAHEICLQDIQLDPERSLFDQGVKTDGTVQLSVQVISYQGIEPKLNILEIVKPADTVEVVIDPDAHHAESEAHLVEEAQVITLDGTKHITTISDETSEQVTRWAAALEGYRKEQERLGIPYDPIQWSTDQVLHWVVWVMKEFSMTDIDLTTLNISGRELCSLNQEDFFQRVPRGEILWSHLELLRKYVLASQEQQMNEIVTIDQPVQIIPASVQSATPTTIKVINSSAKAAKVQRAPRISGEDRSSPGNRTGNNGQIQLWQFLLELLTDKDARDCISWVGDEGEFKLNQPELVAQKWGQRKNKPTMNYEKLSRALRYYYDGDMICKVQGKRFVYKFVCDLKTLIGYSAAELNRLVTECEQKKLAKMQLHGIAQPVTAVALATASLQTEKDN
The settings on record: protein: recombinant; tags: N-terminal GST; dsDNA, one strand shown. A digest of the protocol: as §1

The next assay has as its target T4, ERG (Homo sapiens, UniProt P11308 1-479).
T4 sequence: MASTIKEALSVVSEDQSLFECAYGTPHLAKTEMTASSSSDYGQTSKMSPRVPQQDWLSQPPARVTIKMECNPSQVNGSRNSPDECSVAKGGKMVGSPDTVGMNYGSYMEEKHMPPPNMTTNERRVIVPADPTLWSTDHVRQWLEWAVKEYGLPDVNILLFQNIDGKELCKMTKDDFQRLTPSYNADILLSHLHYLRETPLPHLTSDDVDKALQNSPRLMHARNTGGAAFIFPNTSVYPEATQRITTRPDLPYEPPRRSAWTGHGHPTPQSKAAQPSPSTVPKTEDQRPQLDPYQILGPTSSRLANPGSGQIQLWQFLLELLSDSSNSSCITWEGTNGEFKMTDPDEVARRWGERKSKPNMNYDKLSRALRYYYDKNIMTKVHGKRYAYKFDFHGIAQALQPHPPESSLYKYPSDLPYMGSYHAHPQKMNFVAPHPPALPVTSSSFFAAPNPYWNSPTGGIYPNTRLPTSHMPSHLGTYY
The settings on record: protein: recombinant; tags: N-terminal GST; dsDNA, one strand shown. In outline:
as §1

The target in a further assay is ELF1 (Homo sapiens, UniProt P32519 1-619). The settings on record: protein: recombinant; tags: N-terminal GST; dsDNA, one strand shown. In outline:
as §1

The target in another assay is T5, EHF (Homo sapiens, UniProt Q9NZC4 1-300).
T5 sequence: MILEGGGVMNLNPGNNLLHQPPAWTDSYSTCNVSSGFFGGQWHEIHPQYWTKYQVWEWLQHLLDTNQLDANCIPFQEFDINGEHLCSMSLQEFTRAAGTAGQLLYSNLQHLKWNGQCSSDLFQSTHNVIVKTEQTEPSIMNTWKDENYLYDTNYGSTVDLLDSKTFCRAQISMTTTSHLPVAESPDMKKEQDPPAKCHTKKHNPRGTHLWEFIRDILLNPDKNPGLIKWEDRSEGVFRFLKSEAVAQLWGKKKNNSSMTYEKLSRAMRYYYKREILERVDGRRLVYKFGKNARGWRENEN
The settings on record: protein: recombinant; tags: N-terminal GST; dsDNA, one strand shown. A digest of the protocol: as §1

The next assay has as its target SPI1 (Homo sapiens, UniProt P17947 1-270). The settings on record: protein: recombinant; tags: N-terminal GST; dsDNA, one strand shown. In outline: as §1
The next assay addresses SPIB (Homo sapiens, UniProt Q01892 1-262). As to conditions: protein: recombinant; tags: N-terminal GST; dsDNA, one strand shown. A digest of the protocol: as §1
A further assay concerns the target T6, ELK3 (Homo sapiens, UniProt P41970 1-407).
T6 sequence: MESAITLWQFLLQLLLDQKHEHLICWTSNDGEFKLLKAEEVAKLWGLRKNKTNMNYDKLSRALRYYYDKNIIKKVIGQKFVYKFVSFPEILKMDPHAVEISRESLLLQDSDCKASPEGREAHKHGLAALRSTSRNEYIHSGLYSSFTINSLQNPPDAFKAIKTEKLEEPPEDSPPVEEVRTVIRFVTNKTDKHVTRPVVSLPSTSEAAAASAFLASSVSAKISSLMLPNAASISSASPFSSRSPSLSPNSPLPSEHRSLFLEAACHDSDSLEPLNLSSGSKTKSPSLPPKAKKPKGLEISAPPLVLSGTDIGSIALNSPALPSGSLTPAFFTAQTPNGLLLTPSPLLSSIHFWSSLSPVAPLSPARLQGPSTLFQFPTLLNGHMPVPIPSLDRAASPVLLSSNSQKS
As to conditions: protein: recombinant; tags: N-terminal GST; dsDNA, one strand shown. In outline: as §1

In the next assay the target is T7, FEV (Homo sapiens, UniProt Q99581 1-238).
T7 sequence: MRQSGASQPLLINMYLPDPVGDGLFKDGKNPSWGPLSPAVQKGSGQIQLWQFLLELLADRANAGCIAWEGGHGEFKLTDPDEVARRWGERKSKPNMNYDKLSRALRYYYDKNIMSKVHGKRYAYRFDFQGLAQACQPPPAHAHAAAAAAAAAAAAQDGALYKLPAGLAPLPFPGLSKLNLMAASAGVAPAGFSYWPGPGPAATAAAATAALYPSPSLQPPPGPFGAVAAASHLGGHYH
The settings on record: protein: recombinant; tags: N-terminal GST; dsDNA, one strand shown. In outline: as §1

The next assay addresses ETV5 (Homo sapiens, UniProt P41161 1-510). The settings on record: protein: recombinant; tags: N-terminal GST; dsDNA, one strand shown. A digest of the protocol:
as §1

For another assay, the target named is HSF1 (Homo sapiens, UniProt Q00613 1-529). The settings on record: protein: recombinant; tags: N-terminal GST; chain copies: 3; dsDNA, one strand shown. In outline: as §1
Chain of HSF1 (Q00613 whole entry): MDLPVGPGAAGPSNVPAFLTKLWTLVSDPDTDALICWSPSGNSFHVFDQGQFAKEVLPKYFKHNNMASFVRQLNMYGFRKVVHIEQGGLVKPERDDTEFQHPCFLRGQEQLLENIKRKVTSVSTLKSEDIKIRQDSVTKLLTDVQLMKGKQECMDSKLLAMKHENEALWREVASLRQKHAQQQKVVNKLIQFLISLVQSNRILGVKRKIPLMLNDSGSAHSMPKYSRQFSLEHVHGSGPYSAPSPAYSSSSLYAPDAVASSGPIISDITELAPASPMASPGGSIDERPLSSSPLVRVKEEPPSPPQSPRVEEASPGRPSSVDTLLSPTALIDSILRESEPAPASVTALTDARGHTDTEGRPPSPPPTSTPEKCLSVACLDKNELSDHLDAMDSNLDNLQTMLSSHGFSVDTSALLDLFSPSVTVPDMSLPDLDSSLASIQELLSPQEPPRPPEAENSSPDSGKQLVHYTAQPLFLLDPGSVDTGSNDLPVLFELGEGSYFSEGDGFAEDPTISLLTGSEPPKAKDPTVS
In a further assay the target is T8, SPIC (Homo sapiens, UniProt Q8N5J4 1-248).
T8 sequence: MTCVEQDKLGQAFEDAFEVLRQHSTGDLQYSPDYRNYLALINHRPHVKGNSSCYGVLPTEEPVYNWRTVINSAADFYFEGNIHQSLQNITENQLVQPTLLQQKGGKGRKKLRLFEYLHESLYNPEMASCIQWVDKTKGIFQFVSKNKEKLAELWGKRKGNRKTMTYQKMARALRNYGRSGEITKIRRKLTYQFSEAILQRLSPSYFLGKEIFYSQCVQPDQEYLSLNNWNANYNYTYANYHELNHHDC
The settings on record: protein: recombinant; tags: N-terminal GST; dsDNA, one strand shown. A digest of the protocol:
as §1

The target of another assay is ELF4 (Homo sapiens, UniProt Q99607 1-663). As to conditions: protein: recombinant; tags: N-terminal GST; dsDNA, one strand shown. A digest of the protocol:
as §1

In another assay the target is T9, ELK4 (Homo sapiens, UniProt P28324-2 1-405).
T9 sequence: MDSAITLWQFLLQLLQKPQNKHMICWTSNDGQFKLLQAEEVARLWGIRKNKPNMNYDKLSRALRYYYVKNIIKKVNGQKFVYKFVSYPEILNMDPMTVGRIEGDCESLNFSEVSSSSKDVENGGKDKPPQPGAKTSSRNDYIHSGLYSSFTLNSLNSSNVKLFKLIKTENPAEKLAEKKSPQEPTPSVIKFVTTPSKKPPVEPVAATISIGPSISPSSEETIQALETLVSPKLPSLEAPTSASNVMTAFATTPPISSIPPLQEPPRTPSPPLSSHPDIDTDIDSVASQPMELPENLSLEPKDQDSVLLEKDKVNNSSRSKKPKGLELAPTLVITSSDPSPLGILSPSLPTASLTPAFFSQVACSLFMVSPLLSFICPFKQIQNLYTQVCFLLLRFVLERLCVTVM
As to conditions: protein: recombinant; tags: N-terminal GST; dsDNA, one strand shown. In outline:
as §1

A further assay concerns the target T10, ETV2 (Homo sapiens, UniProt O00321 1-342).
T10 sequence: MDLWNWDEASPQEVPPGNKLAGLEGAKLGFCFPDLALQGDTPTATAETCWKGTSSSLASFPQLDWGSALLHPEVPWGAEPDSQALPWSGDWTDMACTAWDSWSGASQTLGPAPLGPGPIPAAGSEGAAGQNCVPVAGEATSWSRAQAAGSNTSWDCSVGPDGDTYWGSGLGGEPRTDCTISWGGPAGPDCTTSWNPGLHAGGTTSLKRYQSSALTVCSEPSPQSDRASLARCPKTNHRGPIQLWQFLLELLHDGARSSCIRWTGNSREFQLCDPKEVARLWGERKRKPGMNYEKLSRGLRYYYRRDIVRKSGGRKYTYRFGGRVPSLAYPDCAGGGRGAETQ
As to conditions: protein: recombinant; tags: N-terminal GST; dsDNA, one strand shown. A digest of the protocol:
as §1

The target of the next assay is T11, ELF3 (Homo sapiens, UniProt P78545 1-371).
T11 sequence: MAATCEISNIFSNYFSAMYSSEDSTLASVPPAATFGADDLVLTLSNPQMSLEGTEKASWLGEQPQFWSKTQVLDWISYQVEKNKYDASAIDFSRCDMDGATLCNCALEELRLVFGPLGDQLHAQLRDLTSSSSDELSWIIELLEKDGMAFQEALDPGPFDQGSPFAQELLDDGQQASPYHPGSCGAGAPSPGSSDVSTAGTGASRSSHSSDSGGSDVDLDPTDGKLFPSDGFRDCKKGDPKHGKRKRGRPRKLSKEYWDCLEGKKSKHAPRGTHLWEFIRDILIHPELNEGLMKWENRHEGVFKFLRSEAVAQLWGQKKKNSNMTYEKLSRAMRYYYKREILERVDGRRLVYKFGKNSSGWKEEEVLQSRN
The settings on record: protein: recombinant; tags: N-terminal GST; dsDNA, one strand shown. In outline: as §1

A further assay addresses CRX (Homo sapiens, UniProt O43186 1-299). The settings on record: protein: recombinant; tags: N-terminal GST; dsDNA, one strand shown. A digest of the protocol: as §1
The next assay deals with ETV1 (Homo sapiens, UniProt P50549 1-477). As to conditions: protein: recombinant; tags: N-terminal GST; dsDNA, one strand shown. A digest of the protocol:
as §1

Chain of CRX (O43186 whole entry): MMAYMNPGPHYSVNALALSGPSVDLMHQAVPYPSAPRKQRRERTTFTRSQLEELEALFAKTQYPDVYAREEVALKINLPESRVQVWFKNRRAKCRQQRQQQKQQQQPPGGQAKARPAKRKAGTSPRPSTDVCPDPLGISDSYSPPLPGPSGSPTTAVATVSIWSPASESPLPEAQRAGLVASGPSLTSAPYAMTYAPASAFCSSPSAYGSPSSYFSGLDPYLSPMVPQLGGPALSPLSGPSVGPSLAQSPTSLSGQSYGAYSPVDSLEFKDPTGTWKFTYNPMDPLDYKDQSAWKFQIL
Chain of ETV5 (P41161 whole entry): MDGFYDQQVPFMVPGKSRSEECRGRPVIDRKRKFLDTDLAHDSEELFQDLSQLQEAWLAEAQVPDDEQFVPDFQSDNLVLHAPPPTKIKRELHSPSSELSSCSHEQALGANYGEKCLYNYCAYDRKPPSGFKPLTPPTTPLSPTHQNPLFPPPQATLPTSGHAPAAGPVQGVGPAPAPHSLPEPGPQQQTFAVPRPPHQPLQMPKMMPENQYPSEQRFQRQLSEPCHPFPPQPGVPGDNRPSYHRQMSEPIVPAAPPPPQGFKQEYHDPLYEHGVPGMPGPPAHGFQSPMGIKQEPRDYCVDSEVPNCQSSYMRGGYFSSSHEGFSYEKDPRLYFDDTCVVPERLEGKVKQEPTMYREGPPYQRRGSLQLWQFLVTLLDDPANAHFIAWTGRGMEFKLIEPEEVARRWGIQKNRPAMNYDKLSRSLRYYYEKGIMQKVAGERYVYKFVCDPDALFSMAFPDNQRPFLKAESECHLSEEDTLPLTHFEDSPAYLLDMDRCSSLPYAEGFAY
Chain of ETV1 (P50549 whole entry): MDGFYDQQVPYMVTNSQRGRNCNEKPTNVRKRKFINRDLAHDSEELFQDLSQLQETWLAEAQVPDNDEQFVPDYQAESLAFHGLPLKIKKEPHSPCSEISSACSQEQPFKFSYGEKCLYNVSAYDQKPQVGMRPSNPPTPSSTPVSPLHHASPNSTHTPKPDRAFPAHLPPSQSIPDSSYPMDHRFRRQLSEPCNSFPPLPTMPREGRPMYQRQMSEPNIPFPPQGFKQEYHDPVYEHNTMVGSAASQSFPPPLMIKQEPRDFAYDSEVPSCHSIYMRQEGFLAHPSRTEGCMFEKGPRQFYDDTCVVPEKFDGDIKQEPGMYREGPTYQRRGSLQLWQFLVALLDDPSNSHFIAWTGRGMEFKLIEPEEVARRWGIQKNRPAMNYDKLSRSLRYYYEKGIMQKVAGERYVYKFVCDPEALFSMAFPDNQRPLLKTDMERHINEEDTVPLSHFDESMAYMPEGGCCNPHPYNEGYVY
Chain of SPIB (Q01892 whole entry): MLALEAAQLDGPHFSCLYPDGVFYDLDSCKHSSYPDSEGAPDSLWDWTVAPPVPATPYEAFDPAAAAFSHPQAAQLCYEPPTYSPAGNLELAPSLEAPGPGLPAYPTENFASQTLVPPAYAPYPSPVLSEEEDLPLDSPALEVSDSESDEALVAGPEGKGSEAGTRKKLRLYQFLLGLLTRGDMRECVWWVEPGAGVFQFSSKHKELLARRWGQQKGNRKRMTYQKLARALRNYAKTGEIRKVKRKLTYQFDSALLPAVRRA
Chain of ELF1 (P32519 whole entry): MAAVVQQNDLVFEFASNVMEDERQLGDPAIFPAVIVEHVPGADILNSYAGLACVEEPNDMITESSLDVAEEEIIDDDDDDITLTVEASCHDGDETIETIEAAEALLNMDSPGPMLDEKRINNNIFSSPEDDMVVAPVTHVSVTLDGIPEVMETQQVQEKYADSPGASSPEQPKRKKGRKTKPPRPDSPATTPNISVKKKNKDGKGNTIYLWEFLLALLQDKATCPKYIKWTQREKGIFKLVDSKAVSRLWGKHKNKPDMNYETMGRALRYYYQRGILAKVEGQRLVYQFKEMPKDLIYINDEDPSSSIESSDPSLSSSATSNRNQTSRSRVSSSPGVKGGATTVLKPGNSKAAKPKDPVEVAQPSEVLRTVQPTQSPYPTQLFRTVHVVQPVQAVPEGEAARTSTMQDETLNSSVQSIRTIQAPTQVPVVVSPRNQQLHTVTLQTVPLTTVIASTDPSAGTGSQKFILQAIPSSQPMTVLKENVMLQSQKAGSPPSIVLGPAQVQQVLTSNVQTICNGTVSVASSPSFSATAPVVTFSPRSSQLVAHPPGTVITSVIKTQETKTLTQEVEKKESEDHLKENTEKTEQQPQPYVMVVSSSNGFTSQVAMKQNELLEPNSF
Chain of ELF4 (Q99607 whole entry): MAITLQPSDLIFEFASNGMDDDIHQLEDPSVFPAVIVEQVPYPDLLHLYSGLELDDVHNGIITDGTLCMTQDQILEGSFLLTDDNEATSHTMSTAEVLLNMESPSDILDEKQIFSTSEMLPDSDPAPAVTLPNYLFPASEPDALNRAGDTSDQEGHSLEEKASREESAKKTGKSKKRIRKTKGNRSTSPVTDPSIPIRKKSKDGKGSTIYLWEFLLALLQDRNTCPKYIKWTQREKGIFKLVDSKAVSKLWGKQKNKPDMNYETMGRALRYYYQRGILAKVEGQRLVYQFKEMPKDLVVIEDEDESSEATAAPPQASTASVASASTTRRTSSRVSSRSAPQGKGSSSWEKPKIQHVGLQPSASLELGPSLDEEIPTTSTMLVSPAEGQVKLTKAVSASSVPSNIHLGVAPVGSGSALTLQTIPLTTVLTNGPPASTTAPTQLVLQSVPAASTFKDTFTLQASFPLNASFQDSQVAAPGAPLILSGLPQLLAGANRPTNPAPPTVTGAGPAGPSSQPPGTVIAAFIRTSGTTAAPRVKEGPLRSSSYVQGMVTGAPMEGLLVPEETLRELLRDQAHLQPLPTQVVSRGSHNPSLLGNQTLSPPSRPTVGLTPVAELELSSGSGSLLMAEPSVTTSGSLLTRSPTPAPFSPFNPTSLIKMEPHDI

Consider TGACCT, for which the binding signal with FLI1 was 1.75 fold enrichment (6-mer frequency, TF over GST control); with ELK1, 1.82 fold enrichment (6-mer frequency, TF over GST control); with GABPA, 1.81 fold enrichment (6-mer frequency, TF over GST control); with ERG, 1.73 fold enrichment (6-mer frequency, TF over GST control); with ELF1 it was 1.84 fold enrichment (6-mer frequency, TF over GST control); with EHF it was 1.86 fold enrichment (6-mer frequency, TF over GST control). For the same sequence, the binding signal with SPI1 was 1.7 fold enrichment (6-mer frequency, TF over GST control); in the assay with SPIB, 1.56 fold enrichment (6-mer frequency, TF over GST control); in the assay with ELK3 it was 1.6 fold enrichment (6-mer frequency, TF over GST control); with FEV it was 1.69 fold enrichment (6-mer frequency, TF over GST control); with ETV5, 1.68 fold enrichment (6-mer frequency, TF over GST control); with HSF1, 1.5 fold enrichment (6-mer frequency, TF over GST control). Moreover, the binding signal was 1.79 fold enrichment (6-mer frequency, TF over GST control) with SPIC; 1.82 fold enrichment (6-mer frequency, TF over GST control) in the assay with ELF4; 1.74 fold enrichment (6-mer frequency, TF over GST control) in the assay with ELK4; 1.65 fold enrichment (6-mer frequency, TF over GST control) with ETV2; 1.68 fold enrichment (6-mer frequency, TF over GST control) in the assay with ELF3; 1.36 fold enrichment (6-mer frequency, TF over GST control) in the assay with CRX. The binding signal with ETV1 was 1.88 fold enrichment (6-mer frequency, TF over GST control).
